Test results as given in PubChem BioAssay (NCI).
The panel holds about 83,000 compounds, 20% with a hit somewhere; the sample as a whole holds those more often.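 Compound tested at a single concentration for 48 hours in 96-well plates; a percent growth value below 10 was scored as active.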 Calls of active or inactive are those of the source.

Key:
Assay in all cases: NCI-60 one-dose screen, 48 h (100 = growth as untreated, 0 = no growth, -100 = all killed)
Conditions in all cases: 10 µM unless noted
SR leukemia = system: SR leukemia
RPMI-8226 leukemia = system: RPMI-8226 leukemia
OVCAR-8 ovarian = system: OVCAR-8 ovarian
OVCAR-5 ovarian = system: OVCAR-5 ovarian
OVCAR-4 ovarian = system: OVCAR-4 ovarian
SK-OV-3 ovarian = system: SK-OV-3 ovarian
IGROV1 ovarian = system: IGROV1 ovarian
HS 578T breast = system: HS 578T breast
NCI/ADR-RES ovarian = system: NCI/ADR-RES ovarian

Measured: growth

COc1ccc2c(ccn2C(=O)N2c3ccccc3Sc3ccccc32)c1
inactive: SR leukemia 22% | RPMI-8226 leukemia 16.8% | OVCAR-8 ovarian 31.9% | OVCAR-5 ovarian 60.6% | OVCAR-4 ovarian 66.5% | SK-OV-3 ovarian 42.5% | IGROV1 ovarian 39.2% | HS 578T breast 19.8% | NCI/ADR-RES ovarian 11.6%

COc1ccc(S(=O)(=O)n2cc(C=O)c3ccccc32)c(OC)c1
inactive: SR leukemia 16.4% | RPMI-8226 leukemia 38.7% | OVCAR-8 ovarian 76.1% | OVCAR-5 ovarian 96.1% | OVCAR-4 ovarian 80.9% | SK-OV-3 ovarian 97.4% | IGROV1 ovarian 86.6% | HS 578T breast 78.3% | NCI/ADR-RES ovarian 51%

CCOC(=O)c1c(NC(=O)c2cccc(C(F)(F)F)c2)sc2c(CN3CCN(C)CC3)c(O)ccc12
active: RPMI-8226 leukemia -28.8% | OVCAR-8 ovarian -35.2% | OVCAR-5 ovarian -77.9% | IGROV1 ovarian -86.1% | NCI/ADR-RES ovarian -38.2%
inactive: SR leukemia 23.5% | OVCAR-4 ovarian 26.8% | SK-OV-3 ovarian 97.3% | HS 578T breast 76.3%

COc1cc(/C=N/n2cnc3oc(-c4ccccc4)cc3c2=N)cc(CN2CCCC2)c1O
active: RPMI-8226 leukemia -42.2% | OVCAR-8 ovarian -22.2% | OVCAR-4 ovarian -49.7% | IGROV1 ovarian -62.8%
inactive: SR leukemia 27.4% | OVCAR-5 ovarian 99% | SK-OV-3 ovarian 93.9% | HS 578T breast 63.6% | NCI/ADR-RES ovarian 16.6%

C#C[C@]1(O)CC[C@H]2[C@@H]3CC=C4c5sc(Nc6cccc(Cl)n6)nc5CC[C@]4(C)[C@H]3CC[C@@]21C
inactive: OVCAR-8 ovarian 29.3% | OVCAR-5 ovarian 22.8% | OVCAR-4 ovarian 47.8% | IGROV1 ovarian 35.6% | NCI/ADR-RES ovarian 23%
active: SR leukemia 2.56% | RPMI-8226 leukemia -23.2% | SK-OV-3 ovarian -13.7% | HS 578T breast -19.9%

COc1ccc(-c2nc3cc(Cl)c(Cl)cc3n2CC(=O)N=Nc2c(O)[nH]c3ccccc23)cc1
inactive: SR leukemia 66.4% | RPMI-8226 leukemia 62.5% | OVCAR-8 ovarian 78.4% | OVCAR-5 ovarian 63% | OVCAR-4 ovarian 75.1% | SK-OV-3 ovarian 100% | IGROV1 ovarian 52.9% | HS 578T breast 53.4% | NCI/ADR-RES ovarian 44.3%

CN1CCN(c2nc(-c3cnc4ccccc4n3)cc3ccccc23)CC1
inactive: RPMI-8226 leukemia 56.7% | OVCAR-8 ovarian 89.7% | OVCAR-5 ovarian 91.1% | OVCAR-4 ovarian 100% | SK-OV-3 ovarian 92.1% | IGROV1 ovarian 73.7% | HS 578T breast 85.6% | NCI/ADR-RES ovarian 82.2%
active: SR leukemia 1.45%

C/C=C/C=C1\C[C@H]2CO[C@H](O2)C1=O
inactive: SR leukemia 53.1% | RPMI-8226 leukemia 95.4% | OVCAR-8 ovarian 99.7% | OVCAR-5 ovarian 103% | OVCAR-4 ovarian 101% | SK-OV-3 ovarian 103% | IGROV1 ovarian 97.7% | HS 578T breast 107% | NCI/ADR-RES ovarian 98.1%

COc1ccc(/C=N\NC(=O)c2ccc3nc(-c4ccc(Br)cc4)[nH]c3c2)cc1
inactive: SR leukemia 11.8% | RPMI-8226 leukemia 42.1% | OVCAR-8 ovarian 13.6% | OVCAR-5 ovarian 79.2% | OVCAR-4 ovarian 12.5% | SK-OV-3 ovarian 62.8% | IGROV1 ovarian 20% | HS 578T breast 14.8% | NCI/ADR-RES ovarian 75.2%

O=c1oc2ccc(-c3ccc(F)cc3F)cc2c(=O)n1-c1cccc(C(F)(F)F)c1
active: RPMI-8226 leukemia -12.9% | SK-OV-3 ovarian 0.403% | IGROV1 ovarian 8.17% | HS 578T breast -4.83% | NCI/ADR-RES ovarian 4%
inactive: SR leukemia 18.4% | OVCAR-8 ovarian 12.4% | OVCAR-5 ovarian 10.4% | OVCAR-4 ovarian 13.4%

CCc1ccc(NC(=O)N[C@@H](Cc2cccc(C)c2)C(=O)N[C@@H]2C(=O)N3CCC[C@H]3C(=O)N3CCCC[C@H]3C(=O)N[C@@H](CO)C(=O)N3C[C@H](C)C[C@H]3C(=O)O[C@H]2C)c(F)c1
inactive: SR leukemia 34.9% | RPMI-8226 leukemia 18.6% | OVCAR-8 ovarian 21.5% | OVCAR-5 ovarian 33.5% | OVCAR-4 ovarian 22.1% | SK-OV-3 ovarian 22.1% | IGROV1 ovarian 43.3% | HS 578T breast 28.5% | NCI/ADR-RES ovarian 37.7%

O=c1[nH]c(CNc2ccc(NCc3c(-c4ccccc4)no[n+]3[O-])cc2)nc2c1cnn2-c1ccccc1
inactive: SR leukemia 45.7% | RPMI-8226 leukemia 61.9% | OVCAR-8 ovarian 79.4% | OVCAR-5 ovarian 109% | OVCAR-4 ovarian 64.3% | SK-OV-3 ovarian 102% | IGROV1 ovarian 73.5% | HS 578T breast 85.8% | NCI/ADR-RES ovarian 60.6%

COc1ccc(/C=N/Nc2nc(Nc3ccccc3)nc(Nc3ccc(S(N)(=O)=O)cc3)n2)cc1
inactive: SR leukemia 48.5% | RPMI-8226 leukemia 47.7% | OVCAR-8 ovarian 67.6% | OVCAR-5 ovarian 85.6% | OVCAR-4 ovarian 66.2% | SK-OV-3 ovarian 105% | IGROV1 ovarian 58.7% | HS 578T breast 58.3% | NCI/ADR-RES ovarian 96.3%

CC(C)SC1=NC(=C(C(=N1)NC2=ClC=CC=C2)C#N)C3=CC=CC=C3
active: OVCAR-4 ovarian -4.9% | IGROV1 ovarian -5.3%
inactive: SR leukemia 69.3% | RPMI-8226 leukemia 88.2% | OVCAR-8 ovarian 46.8% | OVCAR-5 ovarian 80.3% | SK-OV-3 ovarian 88.5% | HS 578T breast 65.4% | NCI/ADR-RES ovarian 52.7%

CCOC(=O)/C(F)=C/C1CC1C1CCCCC1 (stereo not given)
inactive: SR leukemia 111% | RPMI-8226 leukemia 105% | OVCAR-8 ovarian 109% | OVCAR-5 ovarian 102% | OVCAR-4 ovarian 107% | SK-OV-3 ovarian 126% | IGROV1 ovarian 110% | HS 578T breast 105% | NCI/ADR-RES ovarian 101%

COc1cc(-c2nc(SCc3ccc(C)cc3)[nH]c(=O)c2C#N)ccc1OCc1ccccc1
inactive: SR leukemia 125% | RPMI-8226 leukemia 105% | OVCAR-8 ovarian 101% | OVCAR-5 ovarian 105% | OVCAR-4 ovarian 98.1% | SK-OV-3 ovarian 108% | IGROV1 ovarian 116% | HS 578T breast 107% | NCI/ADR-RES ovarian 103%

CCCCCCNC(=O)Oc1ccc(/C(=C(/C)c2ccccc2)c2ccc(OCCN(C)C)cc2)cc1
inactive: RPMI-8226 leukemia 50.5% | OVCAR-8 ovarian 73.6% | OVCAR-5 ovarian 73% | OVCAR-4 ovarian 73.6% | SK-OV-3 ovarian 93.2% | IGROV1 ovarian 66.3% | HS 578T breast 64.5% | NCI/ADR-RES ovarian 71.2%
active: SR leukemia -27.8%

C=CCn1c(SCC(=O)Nc2cccc(C(=O)/C=C/c3ccc(Cl)cc3)c2)nc2ccccc2c1=O
inactive: SR leukemia 21% | OVCAR-8 ovarian 95% | OVCAR-5 ovarian 97.9% | OVCAR-4 ovarian 87.6% | SK-OV-3 ovarian 110% | IGROV1 ovarian 96.4% | HS 578T breast 87.3% | NCI/ADR-RES ovarian 91%
active: RPMI-8226 leukemia 9.15%

O=C1c2c(c3c4cccnc4[nH]c3c3ccc4ccccc4c23)C(=O)N1CCN1CCOCC1
inactive: SR leukemia 21.8% | RPMI-8226 leukemia 42.5% | OVCAR-8 ovarian 47.2% | OVCAR-5 ovarian 98.3% | OVCAR-4 ovarian 84.4% | SK-OV-3 ovarian 86.9% | IGROV1 ovarian 57.7% | HS 578T breast 82.1% | NCI/ADR-RES ovarian 47%

Cc1nc(-c2cc3ccccc3c(N3CCN(C)CC3)n2)cs1
inactive: SR leukemia 102% | RPMI-8226 leukemia 99.2% | OVCAR-8 ovarian 98.8% | OVCAR-5 ovarian 104% | OVCAR-4 ovarian 102% | SK-OV-3 ovarian 97.1% | IGROV1 ovarian 97.3% | HS 578T breast 85.5% | NCI/ADR-RES ovarian 94.3%
